p53ts 32C kill: cytotoxicity in p53ts cells at permissive temperature. Potency, µM (titrated, usually from 46.1 µM), actives largely listed as cytotoxic. hit rate 0.93% among 130,000. H1299-p53A138V at 32C, ATP luminescence viability, 24 h; note: nearly all actives have a fitted effect of over 55% in size
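Viability by ATPlite luminescence after 24 h compound treatment (up to 46 uM) at the permissive 32C. Cells are H1299 carrying p53 A138V. Scale runs from DMSO basal to 100 uM tamoxifen as full kill; AC50 from Hill fits.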
IkB signaling: suppresses IkB signaling in ABC-DLBCL reporter cells | hit rate 0.04% among 110,000 | Potency, µM (titrated, usually from 57.1 µM) | ABC-DLBCL IkBa-CBG/CBR dual luciferase ratio, 4 h; response scale: scaled: untreated 0%, proteasome inhibitor 100% | AID 445; active = well fitted curve in the direction sought with a large enough effect in the signal ratio, not every such curve was filed as active; inconclusive = small, poorly fitted or top-dose-only effect, or a change in a side signal; the % refers to the signal ratio;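 note: the direction sought is a rising ratio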
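Curves were fitted separately to fusion (green), unfused (red) and ratio luminescence, then classed by r2, magnitude and activity. Cells: OCI-Ly3, 4 h compound plus doxycycline at 37C; 10 uM MG-132 defined full response.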
p53ts 39C tox: kills p53ts cells at the nonpermissive temperature; H1299-p53A138V viability at 39C, ATP luminescence, 24 h; Potency, µM (top dose mostly 46.1 µM), usual class: cytotoxic; hit rate 1.5% among 130,000; AID 902; note: nearly all actives have a fitted effect of over 55% in size
Peg3 imprint: induces erasure of genomic imprints in mouse ES cells; mouse ES Peg3-LacZ reporter, beta-gal luminescence, 40 h; Potency, µM (titrated, usually from 60.7 µM), most hits filed as activators; hit rate 0.02% among 110,000; AID 1948
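Readout: BetaGlo luminescence (5 min, room temp) for LacZ from the normally silent maternal Peg3 allele in female Peg3LacZ-Neo ES cells. Cells 300/well, 40 h, 37C, 5% CO2. Data normalized per plate to negative controls.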
Numbers stand for hits; . = inactive; ? = inconclusive; / = not tested or not shown; ! = not confirmed by another sample; [ ] = remark or other dose. Only some compounds are listed: those with a hit (about 1.6% of all), similar ones and a draw of the others. Unless noted, calls come from the whole dose curve; as a rule, active = well fitted curve in the direction sought with a large enough effect; inconclusive = small, poorly fitted or top-dose-only effect, or another doubt; inactive = no such curve, though single readings can be large; an effect the other way counts as inactive or inconclusive.

SMILES	p53ts 32C kill	IkB signaling	p53ts 39C tox	Peg3 imprint
[O-][N+]1=C2CCC/C(=N\O)C2=NC12CCCCC2	.	.	.	.
Cc1csc2nc(-c3cccc(NC(=O)c4ccccc4F)c3)cn12	?	?	6.31µM	.[10.9 µM]
Cc1oc2c(cc(NS(=O)(=O)c3ccc(Br)cc3)c3ccccc32)c1C(=O)OCc1ccccc1	.	?	20µM	.[10.9 µM]
CCCOc1cccc(C(=O)Nc2cccc(NC(=O)c3ccc(Cl)cc3Cl)c2)c1	.	?	.	.[10.9 µM]
COc1ccc(-c2cc(C(=O)N/N=C/c3ccc(OC)c(OC)c3)[nH]n2)cc1	.	/	.	/
Cc1cccc(OCC(=O)Nc2ccc3c(c2)OCCO3)c1	10µM	.	?	.
CN(C(=O)c1cccc(N2C(=O)C3CC=CCC3C2=O)c1)C1CCCCC1 (stereo not drawn)	.	.	.	?
COc1ccc(CN(Cc2ccco2)C(=O)c2ccccc2F)cc1	.	?	.	.[10.9 µM]
CCCCCCC/C=C\CCCCCCCCC(=O)O	.	.	.	.
COc1cccc(NC(=O)c2ccc(CN3CCOCC3)cc2)c1	12.6µM	?	10µM	.
COc1ccc(OCc2cccc(C(=O)O)c2)cc1	6.3µM	?	5µM	.
CCN(CC)CCNC(=O)Nc1ccc2c(c1)N(Cc1ccccc1)C(=O)c1ccccc1S2	.	.	20µM	.[10.9 µM]
Cc1cc(C)cc(NC(=O)Cn2nnc(C(=O)NCc3ccccc3Cl)c2N)c1	?	.	7.9µM	.[10.9 µM]
CCOC(=O)c1ccc(NC(=O)c2cc(=O)c3cc(CC)ccc3o2)cc1	.	.	.	.[10.9 µM]
COc1ccc(N2CCN(Cc3nc4c(c(=O)[nH]c(=O)n4C)n3Cc3ccccc3C)CC2)cc1	.	.	.	.[10.9 µM]
COc1cc(C(=O)Oc2c(Sc3ccc(C)cc3)c(C)nn2-c2ccccc2)cc(OC)c1OC	.	?	.	.[10.9 µM]
Cc1cc(C)nc(Nc2ccc(N3CCCC3)cc2)n1	.	.	.	.
Cc1ccc(NC(=O)c2ccccc2O)cc1	14.1µM	?	10µM	.
C/C(=C\COc1cc(=O)[nH]c2ccccc12)CC[C@@H](O)C(C)(C)O	/	.[11.4 µM]	/	/
COc1ccccc1C(=O)Oc1c(Sc2ccccc2)c(C)nn1-c1ccccc1	16µM	?	.	.[10.9 µM]
CC(C)Oc1cccc(C(=O)Nc2ccc(CN3CCOCC3)cc2)c1	.	?	.	.
COc1cccc(-c2ccc3c(N)c(C(=O)c4ccc(Br)cc4)sc3n2)c1	?	.	12.6µM	.[10.9 µM]
C[C@@H](N)/C(N)=N/O	.[9.22 µM]	.[11.4 µM]	.[9.22 µM]	.[10.9 µM]
COCc1cc(C)nc2sc3c(c12)NC(c1ccccc1C(=O)O)N(c1cccc(C(F)(F)F)c1)C3=O (stereo not drawn)	.	.	.	.[10.9 µM]
COc1ccc(C(=O)NCC(c2cccnc2)N2CCN(c3ccccc3)CC2)cc1OC (stereo not drawn)	10µM	.	?	.
SMILES	p53ts 32C kill	IkB signaling	p53ts 39C tox	Peg3 imprint
CCOc1ccc(C2c3c(-c4ccc(C)cc4)n[nH]c3C(=O)N2c2ccc(Cl)cc2)cc1 (stereo not drawn)	.	?	?	.[10.9 µM]
CCOc1ccc(C2CC(=O)N(c3cccc(F)c3)C3=C2C(=O)OC3)cc1 (stereo not drawn)	.	?	.	.[10.9 µM]
CCCN(CCC)CC(O)Cn1cc(/C=C/C(=O)c2ccc(OC)cc2)c2ccccc21 (stereo not drawn)	?	?	10µM	.[10.9 µM]
O=C(O)c1ccc(COc2ccc(CO)cc2Cl)cc1	.	?	.	.
CCCN1C=CC(=C2C(=O)c3ccccc3C2=O)C=C1	0.2µM	?	0.32µM	.
Cc1oc2ccc(O)c(CN3CCCC3)c2c1C(=O)Nc1ccccc1	.	.	.	.[10.9 µM]
CCOc1ccc(OCc2cccc(C(=O)O)c2)cc1	2.5µM	?	2µM	.
COc1ccccc1CC(=O)NCc1ccc2c(c1)OCO2	.	.	.	.
CC(C)(C)NC(=O)NC(=O)COc1ccccc1C#N	12.6µM	?	12.6µM	.
C=C1C(=O)C=C2CN(C(=O)c3ccccc3)[C@@](Cc3ccc(F)cc3)(C(=O)OC)[C@@H]12	3.2µM	/	3.2µM	.
O=C(CCC(=O)N1CCSc2ccccc21)Nc1ccc(Cl)cc1	.	.	?	.[10.9 µM]
CC1(C)CC(=O)C2=C(C1)OC1=C(C(=O)CC(C)(C)C1)C2c1ccc(O)cc1O	25.1µM	?	.	.
CC(=O)Nc1cc(OC(C)=O)c2nonc2c1OC(C)=O	3.16µM	?	7.94µM	.
NC(=O)C1CCN(C(=O)c2ccc(NC(=O)c3nsc4ccccc34)cc2)CC1	2µM	?	2.51µM	.[10.9 µM]
COCCCNC(=O)c1nn(-c2ccc(C)cc2)c(=O)n(C)c1=O	.	.	.	.[10.9 µM]
COc1ccc2c(c1)CCc1c(C(=O)Nc3cnn(Cc4ccc(Cl)cc4Cl)c3)noc1-2	.	?	.	.[10.9 µM]
CC(NCc1ccc2c(c1)n(C)c(=O)n2C)c1ccccc1 (stereo not drawn)	.	.	.	.[10.9 µM]
CCCCN(C)CC(O)Cn1cc(/C=C/C(=O)c2ccc(OC)c(OC)c2)c2ccccc21 (stereo not drawn)	20µM	?	16µM	?
Cc1cccn2cc(-c3ccccc3)nc12	13µM	.	?	.
CCCN(CCC)CC(O)Cn1cc(/C=C/C(=O)c2ccc(C)cc2)c2ccccc21 (stereo not drawn)	?	?	13µM	.[10.9 µM]
O=C(c1cc(-c2cccc(O)c2)on1)N1CCOCC1	10µM	.	?	.
CCc1ccc(OCc2ccccc2C(=O)Nc2ccc3nc(C)cc(N)c3c2)cc1	/	/	/	.
CCCCCCCC/C=C\CCCCCCCC(=O)NCCc1ccc(O)c(O)c1	?	.	12.6µM	.
CC(=O)c1cccc(NC(=O)Nc2ccc3c(c2)N(C)C(=O)CS3)c1	?	?	20µM	.
Cn1nc(C(=O)N2CCN(c3ccccc3)CC2)c2c1-c1ccccc1SC2	.	.	.	.[10.9 µM]
SMILES	p53ts 32C kill	IkB signaling	p53ts 39C tox	Peg3 imprint
COc1ccc(OC)c(NC(=O)c2nc(S(=O)(=O)Cc3ccc(F)cc3)ncc2Cl)c1	?	.	10µM	.[10.9 µM]
COCCCNC(=O)C1CCN(c2cc(C)nc3c(-c4ccc(OC)c(OC)c4)c(C)nn23)CC1	.	.	.	.[10.9 µM]
COC(=O)[C@@H](NC(=O)c1cc(-c2ccccc2)nc2ccccc12)c1ccccc1	/	.	/	/
COc1ccc(Cn2c(SCC(N)=O)nc3c(sc4ccccc43)c2=O)cc1	.	?	12.6µM	.[10.9 µM]
CN(C)CC(C)(C)CNC(=O)c1ccc(-n2c(=O)c(=O)[nH]c3ccccc32)cc1	.	/	.	/
COc1ccccc1-c1cc(C(F)(F)F)nc(S(=O)(=O)CCCC(=O)Nc2ccccc2F)n1	?	?	3.16µM	.[10.9 µM]
COc1ccc(NC(=O)CN2CCN(Cc3ccccc3Cl)S2(=O)=O)cc1Cl	.	?	.	.[10.9 µM]
Clc1ccc([C@@H](c2ccccc2Cl)C(Cl)Cl)cc1	/	.	/	/
CCCC(=O)N1CCc2cc(-c3nc(N)sc3C)ccc21	.	.	.	.

Screening results from PubChem.
